Rows were chosen to be rich in hits. Some 2.4% of all compounds tested hit in one or more screens of this group.
D2 ag-1: D2 dopamine receptor (human) agonism | P14416 | HEK293 T-REx D2 cells, calcium flux agonist mode | activation, % at 2 µM | actives 0.53% (n = 340,000);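 active means activation over 3 SD above normal in the single-dose calcium agonist read, cut at about 30% in these data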
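In this primary screen, compounds producing a positive calcium signal within 180 s of addition to tetracycline-induced, force-coupled HEK293 Trex D2 cells are flagged; cells are dye-loaded with a no-wash calcium kit beforehand.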
D2 antagonist: antagonizes the human D2 dopamine receptor. inhibition, % at 10 µM. AID 485344. HEK293 TREx D2 cells, calcium flux, dopamine EC80. P14416. actives 2% (n = 340,000); in the data active means inhibition above about 30%; inactive means below that, where a call was filed
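Calcium mobilization kinetics were recorded at 1 s intervals in tetracycline-induced HEK293 T-REx D2 cells, first for 180 s after compound addition and then 180 s after EC80 dopamine.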
D2 PAM-1: positively modulates the human D2 dopamine receptor allosterically. actives 0.34% (n = 340,000). P14416. HEK293 T-REx D2, calcium flux, EC20 dopamine potentiation. potentiation, % at 10 µM;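 active means potentiation over 3 SD above the plate norm, cut at about 30% in these data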
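Potentiation of an EC20 dopamine calcium response measured kinetically over 180 s, after a preceding 180 s compound-only read flagging agonists. Cells: inducible Hek293 Trex D2 line, 4000/well, cultured overnight at 30 C before dye loading.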
D2 PAM-2: positive allosteric modulators of human D2 dopamine receptor | DiscoveRx D2 beta-arrestin cells, luminescence, 90 min; 100% = 57 uM dopamine signal | potentiation, % (concentration not given with the values) | actives 0.23% (n = 360,000); in the data active means potentiation above about 50%; inconclusive means mostly about 30% to 49%
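PathHunter D2 cells, attached overnight at 37 deg C, received compound in DMSO plus dopamine at EC20 (50 nM final) for 90 min at 37 deg C. Beta-arrestin recruitment was read as luminescence after 1 h with detection reagent at ambient temperature.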
D2 ag-2: agonists of human D2 dopamine receptor (beta-arrestin); P14416; DiscoveRx PathHunter D2 beta-arrestin, luminescence, 90 min; 100% = 57 uM dopamine signal; activation, % (no concentration beside the values); actives 0.084% (n = 360,000); AID 624465; in the data active means activation above about 40%; inconclusive means between about 15% and that limit
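Agonist mode: compounds alone added to overnight-plated D2 PathHunter cells for 90 min at 37 C, with 57 uM final dopamine (EC100) defining full response. Beta-arrestin recruitment detected by chemiluminescent reagent, read after 1 h at ambient temperature.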
D3 ag: confirmation of human D3 dopamine receptor agonists, beta-arrestin. shares compounds with D2 ag-1. actives 4% (n = 2,300). DiscoveRx D3 beta-arrestin cells, luminescence, 90 min. Potency, µM (highest dose often 76.9 µM), hits mostly activators. AID 720506; further: nearly all actives have a fitted effect of over 70% in size
Target sequence (P35462 whole entry, looked up): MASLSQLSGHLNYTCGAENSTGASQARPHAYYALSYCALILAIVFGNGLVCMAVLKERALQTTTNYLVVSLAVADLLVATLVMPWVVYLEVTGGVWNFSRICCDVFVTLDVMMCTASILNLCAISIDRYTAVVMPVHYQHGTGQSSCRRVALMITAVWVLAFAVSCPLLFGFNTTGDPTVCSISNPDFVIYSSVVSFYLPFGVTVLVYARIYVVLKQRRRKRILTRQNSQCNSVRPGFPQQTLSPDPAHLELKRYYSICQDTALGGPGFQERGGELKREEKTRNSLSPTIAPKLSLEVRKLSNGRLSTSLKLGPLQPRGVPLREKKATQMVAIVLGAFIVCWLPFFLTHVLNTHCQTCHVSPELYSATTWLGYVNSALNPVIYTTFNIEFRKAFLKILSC
D2 ag-3: activates human D2 dopamine receptor in D3 counterscreen; shares compounds with D2 ag-1; AID 720507; actives 5.9% (n = 2,300); DiscoveRx PathHunter D2 beta-arrestin, luminescence, 90 min; response scale: percent relative to full dopamine signal; Potency, µM (top dose mostly 76.9 µM), most hits filed as activators; further: nearly all actives have a fitted effect of over 70% in size
Large screens that a line does not name were inactive (follow-up assays come after a bar, where shown). Unless noted, the call rests on the fitted dose curve; in most records, active means well fitted activation curve with a large enough effect; inconclusive means small, poorly fitted or top-dose-only effect; inactive means flat fitted curve, though single readings scatter.

CCc1ccc(-n2nc(CO)c(C(=O)NCc3cccs3)n2)cc1	none (no result: D2 antagonist, D2 PAM-2, D2 ag-2)
Cc1cc(-c2ccc(C)c(S(=O)(=O)NCCCN3CCN(c4ccccc4)CC3)c2)on1	D2 ag-1 72, D2 antagonist 73 | D3 ag inconclusive | D2 ag-3 inconclusive
CCN(CC)S(=O)(=O)c1cc(NC(=O)c2ccc(-n3cncn3)c([N+](=O)[O-])c2)ccc1C	D2 ag-1 57 | D3 ag inactive | D2 ag-3 inactive
COc1cccc(NC(=O)CSCc2cc(=O)n3nc(C4CC4)sc3n2)c1	none
CC(C)(C)c1ccc(OCc2cc(=O)n3c4c(sc3n2)CCCC4)cc1	none (no result: D2 antagonist, D2 PAM-2, D2 ag-2)
CCOc1ccc(CCNC(=O)CSCC(=O)Nc2ccc(OC)cc2)cc1OCC	D2 antagonist 31.4
OC(COc1ccc(Br)cc1)CN1CCN(c2ccccc2)CC1 (stereo not drawn)	D2 ag-1 61, D2 antagonist 81 | D3 ag inconclusive | D2 ag-3 inconclusive
O=[N+]([O-])c1cccc(CN2CCN(c3ncccn3)CC2)c1	D2 ag-1 74.7, D2 ag-2 inconclusive | D3 ag inactive | D2 ag-3 inconclusive
CN(CCOc1cccc2ccccc12)Cc1ccccc1	D2 ag-2 inconclusive (no result: D2 ag-1, D2 antagonist) | D3 ag inactive | D2 ag-3 inactive
COc1cc(C(=O)OCc2cccc(OC)c2OC)ccc1OCC(=O)N1CCOCC1	none | D3 ag inactive | D2 ag-3 inactive
O=C(NN1C(=O)/C(=C/c2cc([N+](=O)[O-])ccc2O)SC1=S)c1ccccc1O	none (no result: D2 PAM-2, D2 ag-2)
Cc1[nH]c2ccccc2c1NC(=O)CN1CCN(C(=O)c2ccco2)CC1	D2 ag-1 86.8, D2 antagonist 61.1, D2 PAM-2 inconclusive, D2 ag-2 54.3 | D3 ag inactive | D2 ag-3 inconclusive
O=C(/C=C\c1ccc(-c2ccccc2)o1)c1ccccc1	none (no result: D2 ag-1, D2 antagonist, D2 PAM-1)
Cc1c(C(=O)NC2CCC(C)CC2)oc2ccccc12 (stereo not drawn)	D2 ag-1 43 | D3 ag inactive | D2 ag-3 inactive
COc1ccc(N2CC(NC(=O)c3ccc(S(=O)(=O)N4CCOCC4)cc3)CC2=O)cc1OC (stereo not drawn)	none (no result: D2 antagonist, D2 PAM-2, D2 ag-2)
CC(C)(C)OC(=O)N1CCC(CC2CC(c3cccc(Br)c3)=NO2)(C(=O)NCC2CCCCC2)CC1 (stereo not drawn)	none
OC(CN1CCN(c2ccccc2)CC1)c1c[nH]c2ccccc12 (stereo not drawn)	D2 antagonist 54.2 | D3 ag inactive | D2 ag-3 inactive
c1ccc2c(C3CCO3)cccc2c1 (stereo not drawn)	none (no result: D2 ag-1, D2 antagonist, D2 PAM-1) | D3 ag inactive | D2 ag-3 inactive
COc1ccc2cc(CN(CCc3ccccc3)Cc3nnnn3CC3CCCO3)c(=O)[nH]c2c1 (stereo not drawn)	none
CC(C)CCNC(=O)c1cccc(Nc2nc3ccccc3n3nnnc23)c1	none (no result: D2 ag-1, D2 antagonist, D2 PAM-2, D2 ag-2)
CC(C)NC(=O)C1(C)CCN1Cc1cccc(C#N)c1 (stereo not drawn)	none (no result: D2 ag-1, D2 antagonist, D2 PAM-1)
Cc1c(NC(=O)COC(=O)Cc2ccc(Br)cc2)c(=O)n(-c2ccccc2)n1C	none
Cc1oc(-c2cccc(Cl)c2)nc1CSc1nc2c(c(=O)[nH]1)CCC2	none
O=C(NNC(=O)c1cccs1)c1ccc(Cl)nc1	none
CCOc1ccccc1NC(=O)NCc1noc2ccc(C)cc12	none (no result: D2 antagonist, D2 PAM-2, D2 ag-2)
CSc1nc2sc3c(c2c(=O)n1-c1ccc(F)c(Cl)c1)CCN(C(C)=O)C3	none (no result: D2 antagonist, D2 PAM-2, D2 ag-2)
CC(c1ccccc1)n1cc(C(=O)NCC2CCCO2)nn1 (stereo not drawn)	D2 antagonist 40
CSc1nc2ccc(NC(=O)c3ccc(=O)n(C)n3)cc2s1	none | D3 ag inactive | D2 ag-3 inactive
Cc1ccsc1/C=N/NC(=O)c1ccncc1	none
N#CC(C(=O)OCc1ccccc1)c1nc2ccccc2nc1N1CCOCC1 (stereo not drawn)	none | D3 ag inactive | D2 ag-3 inactive
COCCCNC(=O)CSc1nc2cc3c(cc2c(=O)n1CCCCCC(=O)NCc1ccc2c(c1)OCO2)OCO3	none (no result: D2 antagonist, D2 PAM-2, D2 ag-2)
COc1ccc(CCNC(=O)c2cc3c(=O)n(C)c4ccccc4c3s2)cc1OC	none (no result: D2 antagonist, D2 PAM-2, D2 ag-2)
CCCCCCN1C[C@H](n2cc(-c3ccc(F)cc3)nn2)[C@@H](O)C[C@@H]1c1ccc(Cl)cc1	none (no result: D2 ag-1, D2 antagonist, D2 PAM-1)
O=c1oc2ccccc2cc1-c1nc2c(s1)CCc1ccccc1-2	D2 PAM-2 inconclusive
CCOC(=O)CN1CC23C=CC(O2)C(C(=O)NC2CCCCC2)C3C1=O (stereo not drawn)	none
Nc1ccc(C(=O)N/N=C/c2cccc(Oc3ccccc3)c2)cc1	D2 antagonist 31 | D3 ag inactive | D2 ag-3 inactive
CCN(CC)C1CCN(C(=O)c2ccc(OC3CCN(C(=O)CCOC)CC3)cc2)C1 (stereo not drawn)	none (no result: D2 ag-1, D2 antagonist, D2 PAM-1)
CN(C)c1ccc(/C=C/c2ccc3ccccc3n2)cc1	none
CCOC(=O)N1CCc2c(sc(NCc3cc(OC)ccc3OC)c2C(=O)Nc2cc(OC)ccc2OC)C1	none (no result: D2 antagonist, D2 PAM-2, D2 ag-2)
CCOC(=O)c1c(C)oc2nc(C)nc(NCCc3ccc(OCC)cc3)c12	none (no result: D2 antagonist, D2 PAM-2, D2 ag-2)
Cc1ccc(S(=O)(=O)N2CCN(CCOc3ccccc3)CC2)cc1	D2 ag-1 50.4 | D3 ag inactive | D2 ag-3 inactive
CN(C)Cc1c(C(=O)Nc2ccccc2)[nH]c2ccccc12	D2 antagonist 45.0 | D3 ag inactive | D2 ag-3 inactive
COc1cccc(CNC(=O)C2CCC(CNS(=O)(=O)c3ccc4c(c3)CCCC(=O)N4)CC2)c1 (stereo not drawn)	none (no result: D2 antagonist, D2 PAM-2, D2 ag-2)
COc1ccc(/C=N/NC(=O)c2nnn(-c3nonc3N)c2CN(C)C2CCCCC2)cc1	D2 ag-1 56 | D3 ag inactive | D2 ag-3 inactive
CCOc1ccc(NC(=S)NC(=O)c2c(Br)cnn2C)c([N+](=O)[O-])c1	D2 ag-1 47.8 | D3 ag inactive | D2 ag-3 inactive
CCCC(=O)Nc1cccc(-c2nc3cc(C)c(C)cc3o2)c1C	none (no result: D2 ag-1, D2 antagonist, D2 PAM-2, D2 ag-2)
CSc1nc2ccc(NC(=O)c3ccc(=O)[nH]c3)cc2s1	D2 ag-1 49.4 | D3 ag inactive | D2 ag-3 inactive
COc1ccc(CNc2ncnc3onc(-c4ccc(F)cc4)c23)cc1	none (no result: D2 antagonist, D2 PAM-2, D2 ag-2)
CC1(C)Oc2ccc(C(=O)Nc3ccccc3F)cc2N(CC(=O)N2CCOCC2)C1=O	none
O=[N+]([O-])c1ccccc1CN1CCN(c2ncccn2)CC1	D2 ag-1 46.7 | D3 ag inactive | D2 ag-3 inactive
Cc1ccc(NC(=O)c2nc[nH]c2C(=O)NCCCCCNC(=O)OC(C)(C)C)cc1	none | D3 ag inactive | D2 ag-3 inactive

Screening results from PubChem.
